Reference: PubChem BioAssay (EPA / NIEHS)
Inconclusive results are not listed. Active and inactive are the calls of the source. How the source made its calls: active means hit-call score of the fitted dose curve at least 0.9, where 1 is the maximum; inconclusive means response in the unintended direction; inactive means score below 0.9.

Columns and labels:
[1] = Tanguay_ZF_120hpf_CFIN_legacy: (Legacy) Oregon State University Tanguay Lab 120 Hour Post-fertilization zebrafish Assay for Caudal Fin Malformation (AID 2283649)
How it was run: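 Binary brightfield scoring of caudal fin defects at 120 hpf after static, light-shielded exposure at 28C from 6 hpf. Tropical 5D embryos, chorion removed with pronase at 4 hpf, final DMSO 0.64%.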

[2] = Tanguay_ZF_120hpf_PIG_legacy: (Legacy) Oregon State University Tanguay Lab 120 Hour Post-fertilization zebrafish Assay for Pigmentation Malformation (AID 2283650)
How it was run: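 Dechorionated Tropical 5D wild-type embryos, one per well from 6 hpf, statically exposed at 28C in the dark until 120 hpf, 0.64% DMSO final. Pigmentation scored present/absent by brightfield microscopy; dead embryos not scored; fitted versus DMSO.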

[3] = Tanguay_ZF_120hpf_CIRC_legacy: (Legacy) Oregon State University Tanguay Lab 120 Hour Post-fertilization zebrafish Assay for Circulatory Malformation (AID 2283651)
How it was run: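 Using wild-type Tropical 5D zebrafish, we exposed dechorionated embryos from 6 to 120 hpf in embryo medium with 0.64% DMSO. Circulatory defects were scored as present or absent; 5uM trimethyltin chloride served as positive control.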

[4] = Tanguay_ZF_120hpf_SWIM_legacy: (Legacy) Oregon State University Tanguay Lab 120 Hour Post-fertilization zebrafish Assay for Swim Bladder Malformation (AID 2283654);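 further: swim bladder malformation in each larva scored yes or no under brightfield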
How it was run: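 Dechorionated wild-type Tropical 5D zebrafish embryos, one per well from 6 hpf, were statically exposed at 28C until 120 hpf in 0.64% DMSO. Swim bladder malformation scored as present/absent by brightfield microscopy; not scored in dead larvae.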

[5] = Tanguay_ZF_120hpf_TRUN_legacy: (Legacy) Oregon State University Tanguay Lab 120 Hour Post-fertilization zebrafish Assay for Truncated Body (AID 2283655)
How it was run: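 Binary presence/absence of truncated body is recorded at 120 hpf by brightfield, with non-mortality endpoints skipped after death. Exposure is static from 6 hpf in sealed dark plates at 28C, using dechorionated wild-type zebrafish, 0.64% DMSO.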

[6] = Tanguay_ZF_120hpf_NC_legacy: (Legacy) Oregon State University Tanguay Lab 120 Hour Post-fertilization zebrafish Assay for Notochord and Tail Malformation (AID 2283656)
How it was run: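 Dechorionated 5D zebrafish, 1/well from 6 hpf; static exposure to 120 hpf, 28C, sealed, dark; final DMSO 0.64% v/v. NC scored binary (present/absent); dead embryos not scored. Fit vs DMSO baseline, gain direction.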

[7] = read-out: ABC Transporter (ABCB1), ABCB1 (gene 5243); test: CLD_ABCB1_6hr: CellzDirect (CLD) Gene Expression Assay for ABC Transporter (ABCB1) at 6 hours (AID 2283659);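 further: hits raise ABCB1 transcript above the DMSO vehicle baseline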
How it was run: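 Primary human hepatocytes (two donor preparations) dosed daily for two days with chemicals at multiple concentrations, 0.2% DMSO vehicle; harvested 6 h post-dose. ABCB1 mRNA induction quantified by qNPA chemiluminescence; gain-of-signal fitted versus DMSO.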

[8] = read-out: xenobiotic metabolism (CYP1A2), CYP1A2 (gene 1544); test: CLD_CYP1A2_6hr: CellzDirect (CLD) Gene Expression Assay for xenobiotic metabolism (CYP1A2) at 6 hours (AID 2283663);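 on AC50: potency is for induction meaning a rise in mRNA above DMSO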
How it was run: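 Primary human hepatocytes from two donor preparations, dosed daily with multiple concentrations in 0.2% DMSO and harvested at 6 h. CYP1A2 mRNA induction measured by chemiluminescent qNPA, gain of signal fitted against DMSO; cytotoxicity flagged morphologically.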

[9] = Tanguay_ZF_120hpf_TR_legacy: (Legacy) Oregon State University Tanguay Lab 120 Hour Post-fertilization zebrafish Assay for Touch Response (AID 2283667)
How it was run: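 Tropical 5D wild-type zebrafish embryos statically exposed to 120 hpf at 28°C, sealed and dark-covered, 0.64% DMSO final; touch response scored as present/absent by brightfield microscopy at 120 hpf. Trimethyltin chloride 5 uM positive control; dead embryos not scored.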

[10] = read-out: sulfotransferase (SULT2A), SULT2A1 (gene 6822); test: CLD_SULT2A_6hr: CellzDirect (CLD) Gene Expression Assay for sulfotransferase (SULT2A) at 6 hours (AID 2283669);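 further: hits raise transcript level above the DMSO vehicle baseline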
How it was run: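 Primary human hepatocytes from two donor preparations were dosed daily with chemicals or 0.2% DMSO and harvested at 6 h. Transcript induction read by qNPA chemiluminescence, fitted for gain of signal relative to DMSO; morphology-based cytotoxicity annotated.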

[11] = CLD_ACTIN_24hr: CellzDirect (CLD) Gene Expression Assay for Baseline Control (Actin) at 24 hours (AID 2283670)
How it was run: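 Primary human hepatocytes dosed over multiple concentrations with 0.2% DMSO vehicle; actin mRNA measured at 24 h by qNPA chemiluminescence. Background control endpoint, fitted as gain of signal versus DMSO.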

[12] = read-out: xenobiotic metabolism (CYP1A1), CYP1A1 (gene 1543); test: CLD_CYP1A1_6hr: CellzDirect (CLD) Gene Expression Assay for xenobiotic metabolism (CYP1A1) at 6 hours (AID 2283661);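 on AC50: potency for transcript induction above DMSO vehicle baseline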
How it was run: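 Primary human hepatocytes from two donors, compound versus 0.2% DMSO vehicle. CYP1A1 mRNA measured 6 h after dosing by quantitative nuclease protection assay with chemiluminescent read-out; induction fitted relative to DMSO, cytotoxicity flagged by microscopy.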

[13] = system: Thyroperoxidase (TPO), gene 54314; test: CCTE_Simmons_AUR_rTPO: CCTE's Amplex UltraRed Assay for Thyroperoxidase (TPO) Inhibition, Simmons Lab (AID 2283662);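 on AC50: potency for loss of signal meaning inhibition of peroxidase activity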
How it was run: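 Rat thyroid microsomal TPO + 25 uM AUR in 200 mM K phosphate; cpd 5 nM–87.5 uM [final], 8 conc, 0.5% DMSO; 300 uM H2O2 starts rxn; 37C dark 30 min; endpoint FI 544/590 nm; n=3.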

[14] = read-out: Broad substrate specificity ATP-binding cassette transporter ABCG2 (Homo sapiens) (UniProt Q9UNQ0); test: CLD_ABCG2_6hr: CellzDirect (CLD) Gene Expression Assay for ABC Transporter (ABCG2) at 6 hours (AID 2283660)
How it was run: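 Primary human hepatocytes dosed daily with chemicals at multiple concentrations (0.2% DMSO vehicle), harvested 6 h after dosing. ABCG2 mRNA induction read by quantitative nuclease protection assay (qNPA) chemiluminescence; gain of signal fitted against DMSO baseline.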

Measured: AC50

Chain of Broad substrate specificity ATP-binding cassette transporter ABCG2 (Homo sapiens) (Q9UNQ0 whole entry, looked up): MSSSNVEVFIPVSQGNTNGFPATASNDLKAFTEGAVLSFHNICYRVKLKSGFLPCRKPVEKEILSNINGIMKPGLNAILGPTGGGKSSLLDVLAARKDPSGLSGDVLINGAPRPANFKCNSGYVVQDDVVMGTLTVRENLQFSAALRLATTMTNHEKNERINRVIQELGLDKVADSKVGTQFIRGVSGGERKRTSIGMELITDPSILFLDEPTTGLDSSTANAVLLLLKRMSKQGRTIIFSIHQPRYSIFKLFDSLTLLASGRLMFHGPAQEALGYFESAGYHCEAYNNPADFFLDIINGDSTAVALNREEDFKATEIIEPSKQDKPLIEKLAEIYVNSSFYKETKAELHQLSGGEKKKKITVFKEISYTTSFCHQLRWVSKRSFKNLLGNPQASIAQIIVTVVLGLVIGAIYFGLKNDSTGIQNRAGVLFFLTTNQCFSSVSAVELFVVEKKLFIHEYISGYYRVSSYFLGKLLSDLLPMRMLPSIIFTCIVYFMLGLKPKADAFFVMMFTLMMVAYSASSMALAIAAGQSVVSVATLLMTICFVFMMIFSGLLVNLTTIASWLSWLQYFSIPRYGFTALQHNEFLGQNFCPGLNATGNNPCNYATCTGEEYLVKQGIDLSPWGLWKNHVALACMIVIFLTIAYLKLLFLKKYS

Cn1c(-c2ccccc2)cc(-c2ccccc2)[n+]1C
not listed: [12] | [13] | [14]
inactive: all other assays above

CCNP(=S)(OC)O/C(C)=C/C(=O)OC(C)C (centres undefined)
active: [12] 3.37 µM
not listed: [8] | [10] | [11] | [14]
inactive: all other assays above

Cc1cnc(C2=NC(C)(C(C)C)C(=O)N2)c(C(=O)O)c1 (centres undefined)
not listed: [1] | [8] | [10] | [12]
inactive: all other assays above

O=c1n(Cl)c(=O)n(Cl)c(=O)n1Cl
active: [12] 11.3 µM | [13] 22.5 µM | [8] 20 µM
not listed: [7] | [10] | [11]
inactive: all other assays above

CC(C)N1C(=O)c2ccccc2NS1(=O)=O
inactive: [3] | [4] | [5] | [7] | [9] | [11]

COc1cc(OC)nc(NC(=O)NS(=O)(=O)c2ncccc2OCC(F)(F)F)n1
not listed: [7] | [11] | [12] | [13] | [14]
inactive: all other assays above

C=C(C)CN(CC)c1c([N+](=O)[O-])cc(C(F)(F)F)cc1[N+](=O)[O-]
inactive: [2] | [3] | [4] | [5] | [6] | [7] | [12] | [9]

CC(C)Nc1nc(Cl)nc(NC(C)C)n1
inactive: [1] | [3] | [4] | [5] | [6] | [7] | [14] | [9]

CC1(C)C(C=C(Cl)Cl)C1C(=O)OC(C#N)c1cccc(Oc2ccccc2)c1 (centres undefined)
inactive: [1] | [2] | [3] | [4] | [5] | [7] | [14] | [9]

CC(C)C1(C)N=C(c2ncccc2C(=O)O)NC1=O (centres undefined)
active: [12] 1.9 µM
not listed: [3] | [4] | [8] | [10] | [13]
inactive: all other assays above

CC1(C)C(C(=O)OC(C#N)c2cccc(Oc3ccccc3)c2)C1(C)C (centres undefined)
not listed: [8] | [10] | [11] | [13] | [14]
inactive: all other assays above

OC(c1ccc(Cl)cc1)(c1ccc(Cl)cc1)C(Cl)(Cl)Cl
active: [13] 43.8 µM
not listed: [5] | [8] | [11] | [12]
inactive: all other assays above

CNC(=O)Oc1cccc2ccccc12
inactive: [1] | [3] | [4] | [5] | [9]

COP(=S)(OC)SCn1nnc2ccccc2c1=O
active: [12] 6.49 µM | [13] 6.68 µM | [8] 5.35 µM
not listed: [5] | [10] | [11]
inactive: all other assays above

CNC(=O)N(C)c1nnc(C(C)(C)C)s1
inactive: [1] | [2] | [3] | [4] | [5] | [7] | [9]

Clc1cccc(C(Cl)(Cl)Cl)n1
not listed: [2] | [9] | [12] | [13] | [14]
inactive: all other assays above

COCC(C)N(C(=O)CCl)c1c(C)csc1C (centres undefined)
active: [1] 36.2 µM | [2] 8.81 µM | [3] 24.5 µM | [4] 8.24 µM | [5] 30.8 µM | [9] 26.3 µM
inactive: [6] | [7] | [14]

Clc1nc(Cl)nc(Nc2ccccc2Cl)n1
active: [13] 6.29 µM
not listed: [2] | [4] | [7] | [10] | [12]
inactive: all other assays above

CCOc1nc(C(Cl)(Cl)Cl)ns1
not listed: [3] | [6] | [8] | [12]
inactive: all other assays above
